# Assay results published in ChEMBL document CHEMBL4513216, “Probing the Open Global Health Chemical Diversity Library for Multistage-Active Starting Points for Next-Generation Antimalarials” (ACS Infect Dis, 2020).
# Among all 68,000 compounds or so, about 2,700 (4%) showed an effect of 50% or more. This excerpt belongs to a sample that is enriched for strong results.
# Tested on: Plasmodium berghei
# Assay: Screen against P. berghei liver stage (PbLuc), transformed with Luciferase, at 2uM
# Type: functional, HepG2
# Conditions: tested at 2 uM
row,Structure (SMILES),INHIBITION [%]
1,CNC(=O)C(C)NC(=O)c1cc(COc2ccc(OC)cc2Cl)[nH]n1 (stereo not drawn),55.36
2,CN1CCN(Cc2nnc(C3CCN(CC4CC4)CC3)n2C)CC1,-0.04
3,Cc1ccc(C2CCCCCN2CCNS(C)(=O)=O)o1 (stereo not drawn),48.21
4,CN1CC2(CCCN(Cc3nnc(-c4cccc(F)c4)o3)C2)OC1=O (stereo not drawn),54.49
5,O=c1oc(-c2cccs2)nn1CC(O)c1ccc(F)cc1 (stereo not drawn),29.61
6,O=C(Cc1cccs1)NCC1(O)CCc2ccccc2C1 (stereo not drawn),24.6
7,CCN(CC)Cc1cc(C(=O)N2CCC3(CCN(C)CC3)C2)c(C)o1,-14.17
8,O=C1COC2(CCN(Cc3nccs3)CC2)CN1CC1CC1,7.86
9,Cc1ccc(CN2CCc3ncnc(-c4ccncc4)c3CC2)o1,76.36
10,COC(=O)C1CCCN1C(=O)c1ccc(Cl)cc1F (stereo not drawn),-8.14
11,Cc1nn(C)c(N(C)C)c1CNCc1cccc(Cn2cncn2)c1,-42.39
12,CCOCC1CN(Cc2cnn(C)c2)Cc2c1cnn2CC (stereo not drawn),-8.04
13,Cc1c(C(=O)N2CCC(C(O)c3ccc(Cl)cc3)CC2)cnn1C (stereo not drawn),10.22
14,Cc1ccc(-c2cn[nH]c2C2CCCN(c3ncccn3)C2)cc1 (stereo not drawn),-16.71
15,COc1ccc(C(=O)NCCCNc2ncccn2)c(OC)c1,48.21
16,O=C(Nc1ccc(F)c(-n2cccc2)c1)NC1(CCO)CCOCC1,-13.38
17,COc1cc(CNCC(C)O)cc(Cl)c1OCc1ccc(C)cc1 (stereo not drawn),44.51
18,O=C(NCCCNc1ccccn1)NCC1CCS(=O)(=O)C1 (stereo not drawn),41.93
19,COc1ccc(Oc2ncccc2C(F)(F)F)cc1CN1CCCC1,20
20,Cc1nnc([C@H]2C[C@H]3OCC[C@H]3N(S(=O)(=O)N(C)C)C2)o1,11.18
21,O=C(C1CCCN(C2CCOCC2)C1)N1CCc2ncccc2C1 (stereo not drawn),34.71
22,Cc1nnsc1C(=O)N1CC[C@H](c2ccccc2)[C@@H]2[C@H]1CCCCN2C,22.81
23,CCCN1CCC(CC(=O)N2CCC(C(O)c3nccn3C)CC2)CC1 (stereo not drawn),51.19
24,CN1CCCCC1c1ncc2c(n1)CCN(Cc1ccc(Cl)c(F)c1)C2 (stereo not drawn),56.99
25,CC(=O)N[C@H]1CCO[C@@H](c2cccc(NC(=O)Cc3ccccc3)c2)C1,0.93
26,CCN(CC)CCN(CC(C)C)c1cc(C(F)(F)F)nc2ncnn12,-13.12

row,Structure (SMILES),INHIBITION [%]
1,CCc1ccc(-c2cc(C(F)(F)F)nc(N3CCC(N)CC3)n2)cc1,16.36
2,Cc1cc(NC(=O)NCC(O)c2ccc(F)c(F)c2)n(C)n1 (stereo not drawn),-12.19
3,CSCCc1n[nH]c2c1CN(S(=O)(=O)c1cn(C)c(C)n1)CC2,41.07
4,CC[C@@H]1N(Cc2ccsc2)CCC[C@]12CCC(=O)N2C,62.46
5,CN1CCC2(C=C(C(=O)N(C)C)c3ccccc32)CC1,-10.89
6,CC(C)N(C)CCCNC(=O)c1cnc(-c2ccccc2)nc1,67.83
7,Cn1nc(C(=O)N2CCOCC2)c2c1CN(CC1CCC1)C2,36.29
8,CCc1ncc(C(=O)NCCNc2ccncc2)s1,-23
9,COCc1nc(C2CC2)nn1-c1cccc(F)c1,-1.57
10,c1coc(-c2nnc(CN3CCCC(CN4CCCCCC4)C3)o2)c1 (stereo not drawn),-22.43
11,COc1ccc(-n2nnnc2C(C)(C)Nc2ccc(C)cc2C)cc1,57
12,CN(Cc1ccno1)C(=O)c1cccc(CC2CCNCC2)c1,38.67
13,COCCN(Cc1ccoc1)C(=O)CSc1ccc(F)cc1,12.7
14,O=C(c1ccc(S(=O)(=O)NCCc2ccccn2)cc1)N1CCCC1,29.41
15,CN(C)CCCn1ccnc1C1CCCN(c2ncc(Cl)cc2F)C1 (stereo not drawn),-18.59
16,COCC1CC2(CCN(Cc3ccccn3)CC2)CN1c1ncccn1 (stereo not drawn),-23.78
17,COc1cccc2cc(CNC(=O)N3CCC(N4CCCC4)C3)oc12 (stereo not drawn),25.35
18,CCCc1noc(CCC(=O)Nc2cc(C(F)(F)F)c[nH]c2=O)n1,43.44
19,CCCn1cc(NC2CCSCC2)cn1,46.58
20,O=S(=O)(NCC1OCCc2cn(CC3CCOCC3)nc21)C1CC1 (stereo not drawn),24.43
21,CCN(CCc1nc2cc(C)ccc2[nH]1)C(=O)[C@@H](N)Cc1c[nH]cn1,-2.23
22,Cc1cc(=O)[nH]c(-n2nc(C)c(CCC(=O)Nc3nc(C)cs3)c2C)n1,-7.56
23,CNS(=O)(=O)c1cccc(CNc2ncccn2)c1,-18.94
24,O=C1CSC(c2ccncc2)c2c[nH]nc2N1 (stereo not drawn),76.13
25,Nc1cc2c(nn1)CCN(C(=O)CCCC1CCCCC1)C2,-33.92
26,CCCc1cc(C(=O)N[C@@H]2CC[C@@H](N3CCOCC3)[C@@H]2O)no1,4.06

row,Structure (SMILES),INHIBITION [%]
1,COCCNC(=O)CCNc1cc(C)nc(-c2ccncc2)n1,69.06
2,C=C/C=c1\c(=C/C)oc2c(NCc3ccccc3)nc(CC)nc12,17.42
3,CCC(CC)C(=O)NCc1cn2cc(Br)ccc2n1,-10.87
4,CCc1noc(C2CCN(C(=O)CCn3nc(C)cc3C)CC2)n1,12.3
5,COc1c(CNCc2ccc(C(=O)N(C)C(C)C)cc2)c(C)nn1C,4.55
6,Cc1cc(C)cc(N2CCN(Cc3cccc(CCN)c3)CC2=O)c1,10.92
7,CC(NC(=O)CCn1cccn1)c1cccs1 (stereo not drawn),-38.35
8,Cc1noc([C@H]2C[C@H]3OCC[C@H]3N(Cc3ccc(F)cc3)C2)n1,20.41
9,CCn1nc(C)c(NC(=O)CN2CCN(C(C)=O)CC2)c1C,53.77
10,CC(=O)c1ccc(S(=O)(=O)NCc2cccnc2N(C)C)cc1,4.18
11,CCc1ccccc1C(=O)N1CCCC1CC(=O)c1cnn(C)c1 (stereo not drawn),-7.41
12,CS(=O)(=O)N1CCOCC2(CCN(Cc3ccc[nH]3)CC2)C1,-14.21
13,COc1ccc2c(c1)C1(CCN(Cc3ccncc3)CC1)N(C)CC2,32.14
14,Cn1cnc2c1CCN(Cc1cccc(C(N)=O)c1)C2,74.87
15,Cc1ccc(CN(CCCn2ccnc2)Cc2ccccc2O)s1,-43.99
16,Cc1nc(Nc2ccccn2)cc(N2CCN(S(C)(=O)=O)CC2)n1,18.99
17,O=C(c1ccc2c(c1)OCO2)N1CCCC(n2ccnc2)C1 (stereo not drawn),-0.05
18,Cc1ccc(Nc2cc(N3CCN(S(C)(=O)=O)CC3)nc(C)n2)cc1,51.2
19,Cc1ccccc1N1CCCN(C(=O)CCc2ccncc2)CC1,1.42
20,O=C(C1CCCC1)N1CCC2(CC1)COCCN2CC1CC1,-11.91
21,Cc1cc(C(F)(F)F)nc(C2COCCN2S(C)(=O)=O)n1 (stereo not drawn),6.64
22,O=C(Nc1cn[nH]c1)N1CCN(CCSc2ccccc2)CC1,-11.24
23,c1ncc(-c2ccc(C3CNCCO3)nc2)cn1 (stereo not drawn),27.3
24,CN1C[C@@H](n2cnc(-c3ccccc3)c2-c2nccn2C)C[C@H]1C(=O)O,28.07
25,O=C(NCC1(O)COCCN(Cc2ccc(O)cc2)C1)c1cnccn1 (stereo not drawn),30.1
26,CC(C)CC(NC(=O)Nc1ccc(F)c(Cl)c1)C(=O)O (stereo not drawn),56.54

row,Structure (SMILES),INHIBITION [%]
1,Cc1cc(NC(=O)C(C)Nc2cccc(COCc3ccco3)c2)no1 (stereo not drawn),21.57
2,COc1cccc(CNC(=O)CN2CCCC(Cn3cncn3)C2)c1 (stereo not drawn),-0.76
3,O=C(CCNS(=O)(=O)c1ccc(F)cc1)NCc1ccoc1,12.01
4,CCc1ccsc1C(=O)N(C)CCc1ccncc1,70.66
5,CC(=O)N1CCC(c2ccnc(Nc3cnccn3)n2)C1 (stereo not drawn),28.45
6,O=C(Cn1ccc2ccc(Cl)cc21)NCc1ccc(C(=O)O)cc1,30.98
7,Cc1ccoc1C1=NNC(=CN2CCn3c(nnc3C(C)C)C2)O1,83.22
8,O=C(CN1C=Nc2ccccc2S1(=O)=O)NC1CCCCC1,-4.97
9,Nc1no[n+]([O-])c1C(=O)NCc1cccnc1,-3.26
10,CC(C)c1csc(C2CCCN(C(=O)Cn3ccccc3=O)C2)n1 (stereo not drawn),54.92
11,COc1cccc(CN2CCCCCC2c2cccs2)c1O (stereo not drawn),4.47
12,CCc1nc(N)nc(N2CCCC3(CCOCC3)C2)c1C,39.57
13,CCn1nc(C)c2c1cnn2CCNS(C)(=O)=O,15.46
14,CN(Cc1ccncc1)C1COC2(CCN(Cc3ccco3)CC2)C1 (stereo not drawn),45.36
15,CCOc1ncccc1CNCc1c(C(C)C)nn(C)c1N(C)C,74.35
16,CC(C)(C)c1n[nH]cc1CNCC1CCN(C2CC2)C1 (stereo not drawn),10.43
17,CC(C)CNC(=O)CNC(=O)c1nc(Cc2c(Cl)cccc2Cl)no1,-2.09
18,N#Cc1ccccc1N1CCCN(C(=O)NCc2cc[nH]n2)CC1,-13.24
19,CN(CC1Cc2ccccc2CN1C)c1nc(N)nc2c1CCNCC2 (stereo not drawn),52.98
20,CN(Cc1nc(C2CC2)no1)C(=O)c1cccc(CC2CCNCC2)c1,-11.41
21,O=c1c2cccc(F)c2ncn1CCN1CCNCC1,65.76
22,O=C(Nc1cccnc1-n1cc(Cl)cn1)C1CC1,-43.89
23,O=C(Cc1ccccn1)N1CCC2(CCCN(CC3CCOCC3)C2)C1 (stereo not drawn),-16.36
24,CC(C)NC(=O)[C@@H]1C[C@@H]2CCN(Cc3ccoc3)C[C@H]2O1,0
25,COc1cc(CNCc2ccnc(N3CCCC3)c2)cc(OC)c1,-2.71
